This is an account of results in PubChem BioAssay AID743286 (National Center for Advancing Translational Sciences (NCATS), 2014).

About 340 (31%) of roughly 1,100 compounds were called active. Not shown: some 40% with an inconclusive outcome. Not all results are given here. A number with no mark means an inactive call. Calls come from the whole dose curve; as a rule, active = well fitted inhibition curve with a large enough effect; inconclusive = small, poorly fitted or top-dose-only effect; inactive = flat fitted curve, though single readings scatter.
% is set by controls: 0 for no effect and ±100 for the full control effect; potency is the fitted concentration of half-maximal effect.

Phosphatidylinositol 5-phosphate 4-kinase type-2 alpha (Homo sapiens), sequence (P48426 whole entry, looked up, canonical isoform): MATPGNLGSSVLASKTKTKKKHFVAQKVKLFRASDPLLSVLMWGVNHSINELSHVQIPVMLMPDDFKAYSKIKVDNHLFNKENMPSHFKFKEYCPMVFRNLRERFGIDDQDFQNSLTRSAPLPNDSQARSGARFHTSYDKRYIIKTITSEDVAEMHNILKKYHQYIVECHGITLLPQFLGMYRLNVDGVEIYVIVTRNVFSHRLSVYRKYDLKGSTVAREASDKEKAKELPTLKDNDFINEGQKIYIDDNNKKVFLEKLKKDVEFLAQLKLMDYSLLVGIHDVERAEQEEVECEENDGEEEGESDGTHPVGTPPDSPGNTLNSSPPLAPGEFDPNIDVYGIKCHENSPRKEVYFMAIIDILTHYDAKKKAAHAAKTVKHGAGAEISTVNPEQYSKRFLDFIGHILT

The assay concerns the target Phosphatidylinositol 5-phosphate 4-kinase type-2 alpha (Homo sapiens) (UniProt P48426). Briefly: qHTS for Inhibitors of PI5P4K: Confirmation in Primary Assay. Note: nearly all actives have a fitted effect of over 65% in size. Conditions: PI5P4Kalpha enzyme, ADP-Glo luminescence, 60 min; series mostly up to 76.9 µM; activity change, negative = inhibition: at the top concentration. From the text:
In addition to finding PI5P, we discovered the type II phosphatidylinositol 5-phosphate 4-kinase (PI5P4K) family (alpha, beta, gamma isoforms) that catalyze the conversion of PI5P to PI(4,5)P2. Alternatively, PI(4,5)P2 can also be synthesized through phosphatidylinositol-4-phosphate (PI4P) by the type I phosphatidylinositol 4-phosphate 5-kinases (PI4P5K). These PI5P4K enzymes therefore represent one way by which cells can regulate endogenous PI5P levels and play important roles in insulin signaling and in stress responses. […] A qHTS PI5P4K-alpha ADP-Glo assay was developed to identify specific modulators of human PI5P4K, phosphatidylinositol-5-phosphate 4-kinase (Type II PIPK). This assay was screened against the MLSMR containing ~400,000 small molecules (PubChem AID 652105). To confirm that the hits were not interacting with the detection enzyme system, a 1536-well counterscreen against the ADP-Glo kit (Promega) was utilized, as described in Davis et al., 2013 [1]. Davis et al., PLoS One. 2013;8(1):e54127. NIH Chemical Genomics Center [NCGC] NIH Molecular Libraries Probe Centers Network [MLPCN] MLPCN Grant: MH096575 Assay Submitter (PI): Atsuo Sasaki, Beth Israel Deaconess Medical Center
2 microL of PI5P4Kalpha/substrate buffer (columns 1-2, 5-48) are dispensed into Greiner white solid bottom 1536-well assay plates; column 3 receives only PI5P4Kalpha buffer as 0x substrate controls; column 4 receives only substrate buffer as 0x PI5P4Kalpha controls. Final assay buffer consists of 0.038 M HEPES pH 7.4, 0.28 mM EGTA, 0.1% CHAPS, and 5% DMSO (final concentration). Compounds are then transferred via Kalypsys pin tool equipped with 1536-pin array (10 nL slotted pins, V&P Scientific, San Diego, CA). Following addition of compound, 1 microL of ATP (5 microM final concentration, all columns) is added to initiate the reaction. ATP is diluted in an assay buffer consisting of 0.02 M HEPES pH 7.4, 60 mM MgCl2, 15 microM ATP, and 0.1% CHAPS. The plates are then incubated at room temperature for 60 minutes. ADP-Glo reagent 1 is added (2 microL) and plates incubated for 45 minutes, before ADP-Glo reagent 2 (4 microL) is added and plates incubated for 30 minutes. They are then transferred to a ViewLux high-throughput CCD imager (PerkinElmer) wherein single end-point measurements of luminescence are acquired using a clear filter.
`CCC(=O)Oc1ccc(C(=O)Nc2cccc(C(=O)c3ccccc3)c2)cc1`: the Potency is 8.91 µM (active). For the molecule `CC(C)NCC(O)c1ccc(C2CCCC2)cc1` (stereo not given), the “activity change, negative = inhibition” value was -0.799%.

For the molecule `COc1ccc(C(=O)C2CCCN(Cc3ccon3)C2)c(OC)c1` (stereo not given), the “activity change, negative = inhibition” value is -2.13%. The same measure, in the same setting: the same measure for `COC(=O)C1=C(c2ccc(F)cc2F)C[C@@H]2CC[C@H]1N2C(=O)NC1Cc2ccccc2C1`: -0.214%. Still for that read-out and setting: the same measure for `N#CC1c2ccccc2-n2nncc2CN1Cc1cc(Cl)cc(Cl)c1` (stereo not given): -12.5%.
